TDP1 cell noCPT: qHTS for Inhibitors of human tyrosyl-DNA phosphodiesterase 1 (TDP1): qHTS in cells in absence of CPT. DT40 Tdp1-/- hTDP1 cells, no CPT, ATP luminescence, 48 h. Potency, µM (series often up to 46.2 µM), usual class: inhibitors. 15% of 420,000 active. AID 686978, 2013; further: nearly all actives have a fitted effect of over 55% in size
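Readout: luminescence from CellTiter-Glo after 30 min in the dark at RT. Cells: DT40 Tdp1-/- with stable hTDP1, 400/well. Exposure: compounds alone, ≥48 hr, 37 °C.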
HT1080 IDH1KD tx: toxicity to HT-1080 IDH1 knockdown cells (counter line). HT-1080 IDH1 knockdown viability, ATP luminescence, 48 h. Potency, µM (top dose mostly 46.1 µM), usual class: cytotoxic. 2% of 360,000 active. AID 686971
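Knockdown cells (IDH1KD HT-1080) received compounds 2 h after plating at 750 cells/well and were kept 48 h at 37 °C in 5% FBS RPMI. A CellTiter-Glo luminescence read gave % activity for curve fitting.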
DT40 TDP1 CPT: DT40-hTDP1 cell growth loss with CPT. chicken DT40 Tdp1-/-;hTDP1 cells + 20 nM CPT, ATP luminescence, 48 h. Potency, µM (series often up to 46.2 µM), actives largely listed as inhibitors. 12% of 420,000 active. AID 686979; further: nearly all actives have a fitted effect of over 55% in size
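Chicken DT40 Tdp1-/- cells stably complemented with human TDP1 were seeded at 400 cells/well in medium containing 20 nM camptothecin, exposed to pin-transferred compounds, and grown at 37 °C for at least 48 hr. Viability was read as ATP luminescence.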
KB-V1 MDR tox: KB-V1 MDR subline cytotoxicity; KB-V1 MDR cells viability, CellTiter-Glo, 72 h; Potency, µM (doses to about 46.1 µM), hits mostly cytotoxic; 3.4% of 400,000 active; further: nearly all actives have a fitted effect of over 60% in size
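Cytotoxicity via CellTiter-Glo luminescence after 72 h compound exposure at 37 degrees C. Cells: drug-selected KB-V1 line, DMEM phenol-red free plus 10% FBS. Compounds tested at multiple concentrations; normalized data fitted to concentration-effect curves.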
HT1080NT lethal: kills 2HG-producing HT-1080-NT fibrosarcoma cells | HT-1080-NT fibrosarcoma viability, CellTiter-Glo ATP luminescence, 48 h | 1.6% of 360,000 active | AID 686970 | Potency, µM (top dose mostly 46.1 µM), usual class: cytotoxic;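 further: NT is the 2HG producing partner of a matched IDH1 knockdown line; nearly all actives have a fitted effect of over 55% in size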
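A 48-hour cytotoxicity screen used HT-1080-NT cells plated 2 hours before compound delivery. ATP-based CellTiter-Glo luminescence measured viability, normalized to DMSO and no-cell controls.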
KB-3-1 cytotox: kills parental KB-3-1 adenocarcinoma cells | KB-3-1 viability, CellTiter-Glo ATP luminescence, 72 h | Potency, µM (highest dose often 46.1 µM), hits mostly cytotoxic | 1.4% of 400,000 active; further: nearly all actives have a fitted effect of over 60% in size
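Viability of parental KB-3-1 cells, measured by CellTiter-Glo luminescence, followed a 72 h incubation at 37 °C with pinned compounds in phenol-red-free DMEM containing 10% FBS.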
Numbers stand for hits; i = inactive; ? = inconclusive; nt = no result shown; [ ] = dose if it differs, or a comment. Compounds with a hit are over-represented: about 19% of the library has one in this group of screens. The call rests on the fitted dose curve; in most records, active means well fitted curve in the direction sought with a large enough effect; inconclusive means small, poorly fitted or top-dose-only effect, or another doubt; inactive means no such curve, though single readings can be large; an effect the other way counts as inactive or inconclusive.

SMILES	TDP1 cell noCPT	HT1080 IDH1KD tx	DT40 TDP1 CPT	KB-V1 MDR tox	HT1080NT lethal	KB-3-1 cytotox
Clc1ccc2nc(N3CCCCC3)[nH]c2c1	i	i	i	i	i	i
COc1ccc(CC(=O)NCc2nnc(SCCOc3ccccc3)n2C)cc1	?	i	?	i	i	i
COc1ccc(C)cc1NC(=O)C(NS(=O)(=O)c1cccc2nsnc12)c1ccccc1 (centres undefined)	?	nt	?	i	nt	i
CCCS(=O)(=O)c1c(S(=O)(=O)CCC)c2ccc(C(N)=O)cn2c1C(=O)c1ccc(F)cc1	i	i	i	i	i	i
COc1ccc(NC(=O)C2(C)CCN2Cc2ccccc2Cl)cc1OC (centres undefined)	8.2µM	?	9.2µM	?	i	i
O=C(CSc1ccc(-c2ccc(Cl)cc2)nn1)N1CCCc2ccccc21	?	i	?	i	i	i
Clc1ccccc1CNCC1CCCO1 (centres undefined)	i	i	i	i	i	i
CCc1ccc(NC(=O)C(CC)n2c(=O)c(C(F)(F)F)nc3ccccc32)cc1 (centres undefined)	?	nt	?	i	nt	i
O=C(CN1C(=O)CCC1=O)NCC12CC3CC(CC(C3)C1)C2	26µM	i	?	i	i	i
CCCOc1ccc(C2C(=O)N(C3CCCCC3)CC(=O)N2CCC2=CCCCC2)cc1OC (centres undefined)	i	nt	i	i	nt	i
Cc1sc2ncnc(N3CCC(C(=O)N(CC(C)C)c4nc5ccccc5s4)CC3)c2c1C	15µM	i	21µM	i	i	i
CC(C)C(=O)NC(=S)Nc1ccc(S(=O)(=O)Nc2ccccc2)cc1	i	i	i	23µM	i	i
CC(=O)Oc1ccccc1Cn1c(C)c(C(=O)NCc2cccc([N+](=O)[O-])c2)sc1=O	21µM	i	?	18µM	i	i
COc1cc(C(=O)N(Cc2ccc(C)o2)C2CCS(=O)(=O)C2)cc(OC)c1OC (centres undefined)	i	i	i	i	i	i
Cc1oc(-c2ccccc2F)nc1CS(=O)CC(=O)NC(C)C (centres undefined)	i	nt	i	i	nt	i
Cc1cccc(N2CCN(C(=O)c3cccc(N4C(=O)C5C6C=CC(C6)C5C4=O)c3)CC2C)c1 (centres undefined)	20.6µM	?	13µM	?	?	?
CC1(Cc2ccc(F)cc2)C(=O)Nc2ccc(S(=O)(=O)NC3CCCCC3)cc21 (centres undefined)	?	i	?	i	i	i
COc1ccc(NS(=O)(=O)c2ccc3oc(Nc4ccc5c(c4)OCCO5)nc3c2)cc1	15µM	i[9.24 µM]	?	i	?	i
NCCCCNc1ncnc2ccc(-c3ccc4c(c3)OCO4)cc12	nt	nt	nt	i	nt	i
c1nc(NC2CCCCCC2)c2[nH]cnc2n1	23.1µM	i	10.3µM	i	i	i
CCN(CC)C(=O)c1cccc(-c2csc(C(O)c3ccc(F)cc3)n2)c1 (centres undefined)	?	i	15µM	?	i	i
CCn1c(CCNC(=O)c2ccc(OC)c(OC)c2)nc2ccccc21	?	i	i	3.7µM	i	i
Cc1ccc(NC(=O)N2CCN(c3ccccn3)CC2)cc1	i	i	i	i	i	i
Cc1ccc2onc(CC(=O)O)c2c1	i	i	i	i	i	i
O=C(Nc1ccc(C(F)(F)F)cc1)c1cc(S(=O)(=O)NC2CCCCC2)ccc1F	18.4µM	nt	13µM	?	nt	i
SMILES	TDP1 cell noCPT	HT1080 IDH1KD tx	DT40 TDP1 CPT	KB-V1 MDR tox	HT1080NT lethal	KB-3-1 cytotox
CC(C)(C)c1ccc(C(O)c2ncc(-c3cccc(F)c3)[nH]2)cc1 (centres undefined)	?	?	15µM	i	?	?
COc1cc(SC)ccc1C(=O)NNC(=O)c1cc(C)oc1C	15µM	9.2µM	?	?	8.2µM	?
COS(C)(=O)=O	i	nt	i	nt	nt	nt
COc1cccc(Cc2nc3ccccc3nc2SCC(=O)N2CCCCC2C)c1 (centres undefined)	5.17µM	nt	?	?	nt	?
COc1ccc(CN2CCN(C(=O)CCC(=O)c3ccc(C)s3)CC2)cc1OC	?	i	i	4.1µM	i	i
c1ccc2c(C[C@@H]3CNCCN3CCCCC3CCCCC3)cccc2c1	?	i	?	i	i	i
COc1ccccc1-n1c(SCC(=O)OC(C)C)nc2cccnc21	i	i	i	i	i	?
ON=C1c2cc(OCCN3CCCCC3)ccc2-c2ccc(OCCN3CCCCC3)cc21	8.2µM	23µM	7.3µM	?	21µM	?
Cc1ccc(NC(/C=C/N(C)C)=C/C(=O)C(F)(F)F)c(C)c1	16µM	i	16µM	i	i	i
CC1CCN(C(=O)CN2CCSc3ccccc32)CC1	i	nt	i	i	nt	i
Fc1ccc(C(c2nnnn2C2CCCC2)N2CCN(Cc3ccccc3)CC2)cc1 (centres undefined)	?	i	18µM	3.7µM	i	i
CCCN(CC1CC1)C(=S)Nc1ccc(Oc2ccccc2)cc1	16µM	i	?	?	i	?
CCOC(=O)C(=O)Nc1ccc(S(=O)(=O)Nc2nccs2)cc1	i	i	i	?	i	i
Cc1cccc(C)c1NC(=O)C(c1ccccc1OC(F)(F)F)N1CCC(c2ccccc2)CC1 (centres undefined)	16.4µM	?	?	?	i	i
CCOC(=O)C(Cc1ccc(O)cc1)Nc1nc2ccccc2o1 (centres undefined)	i	i	i	21µM	i	i
COc1ccccc1NS(=O)(=O)c1ccc(C(=O)N2CC(C)OC(C)C2)cc1 (centres undefined)	i	i	?	i	i	i
COc1ccc(-n2nc3ccc(NC(=O)c4cccc(OCCC(C)C)c4)cc3n2)cc1	7.3µM	nt	18µM	?	nt	?
COc1ccc(-c2cc(COc3ccccc3)on2)cc1	?	i	i	i	i	i
CCCc1nc2ccccc2c(C(=O)O)c1CC	i	i	i	i	i	i
Nc1ncnc2c1nc(Br)n2C1OC(CO)C(O)C1O (centres undefined)	2.3µM	nt	?	nt	nt	nt
O=C(Cn1cnc([N+](=O)[O-])n1)NC1CC1	i	i	i	i	i	i
COc1ccccc1/C=C/CN1CCCC(CO)(CCc2ccccc2)C1 (centres undefined)	?	?	21µM	i	?	i
O=C(N/N=C/C(Br)=C/c1ccccc1)c1cccnc1	2.1µM	i	2.6µM	i	?	i
CCC1CN(Cc2cn[nH]c2-c2ccc(F)cc2)Cc2cc(OC)ccc2O1 (centres undefined)	20.6µM	nt	?	nt	nt	nt
COc1ccc(-c2cc3nccc(-c4cc(Cl)c(C)cc4O)n3n2)cc1	i	nt	i	i	nt	i

Assay outcomes: PubChem, National Center for Advancing Translational Sciences (NCATS)
